Source: PubChem
HPGD block = qHTS Assay for Inhibitors of HPGD (15-Hydroxyprostaglandin Dehydrogenase); Potency, µM, without a hit: at the top dose activity change, negative = inhibition, most hits filed as inhibitors; 15-hydroxyprostaglandin dehydrogenase [NAD(+)] (Homo sapiens), P15428; purified HPGD, NADH fluorescence kinetic, PGE2 substrate; AID 894, 2007; 150,000 tested, 4.3% active; note: potency is the fitted concentration of half-maximal effect
Target sequence (P15428 whole entry, looked up): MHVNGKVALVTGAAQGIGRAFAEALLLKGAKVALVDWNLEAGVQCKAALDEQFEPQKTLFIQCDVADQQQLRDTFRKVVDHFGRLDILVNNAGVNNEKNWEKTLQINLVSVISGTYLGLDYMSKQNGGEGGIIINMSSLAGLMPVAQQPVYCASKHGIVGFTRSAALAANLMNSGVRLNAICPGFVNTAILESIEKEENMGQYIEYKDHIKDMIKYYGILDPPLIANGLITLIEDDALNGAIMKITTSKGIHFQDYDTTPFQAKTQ
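20 nM HPGD preincubated 15 min at room temperature with compound in 50 mM Tris-HCl pH 8, 0.01% Tween 20. Started with 1 mM NAD+ and 30 uM prostaglandin E2; NADH fluorescence (360/450 nm) read 5 times over 30-s intervals, last minus first.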
ALDH1A1 inh = qHTS Assay for Inhibitors of Aldehyde Dehydrogenase 1 (ALDH1A1); Purified ALDH1A1, NADH fluorescence, propionaldehyde substrate; Potency, µM (top dose mostly 75.3 µM), for the others: top-dose activity, negative = inhibition, most hits filed as inhibitors; 220,000 tested, 7.3% active; AID 1030, 2008;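 note: potency is the fitted concentration of half-maximal effect; plate controls were no enzyme wells and a reference inhibitor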
PNC assembly inh = High Content Assay for Compounds that inhibit the Assembly of the Perinucleolar Compartment. 140,000 tested, 3.1% active. PC3M PTB-GFP, PNC prevalence imaging, 16 h; hits give low values. activity change (PNC), negative = inhibition, % at 10 µM;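 active = readout at or below -70, meaning at least 70% loss of cells showing the perinucleolar compartment, a nuclear body marking cancer cells; inconclusive = readout between -30 and a set limit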;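 note: plate controls were DMSO wells for no effect and camptothecin positive control wells for full effect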
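PC3M cells stably expressing PTB-GFP, 750–1000 cells/well, treated 16 h at 37 °C with compound (23 nl of library stock), in duplicate. After paraformaldehyde fixation and Hoechst stain, imaged at 20x; PNC prevalence scored by image analysis.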
* = called active by the depositor; [ ] = another dose, or the depositor's remark. An excerpt weighted towards active compounds, which were near 11% of everything screened. Unless noted, calls come from the whole dose curve; as a rule, active = well fitted inhibition curve with a large enough effect (not every such curve was filed as active); inconclusive = small, poorly fitted or top-dose-only effect, or another doubt; inactive = no such curve, though single readings can be large or run the other way. Unless noted, % is set by controls: 0 for no effect and ±100 for the full control effect.

CCC(C)[C@H](NC(=O)NCc1ccco1)C(=O)OC (some centres undefined) was read as ALDH1A1 inh 13µM*.
For O=C1OC(c2ccccc2)=N/C1=C\N1CCCCC1 the results were HPGD block -28%, ALDH1A1 inh -16% and PNC assembly inh 48.
Cc1cc2cc(CNC(=O)Cc3ccc([N+](=O)[O-])cc3)ccc2n1C was read as ALDH1A1 inh -5%.
Screening CCOC(=O)c1cnc2cc(C)nn2c1C returned HPGD block -8%, ALDH1A1 inh 12% and PNC assembly inh -18.
Screening O=S(=O)(Cc1c(F)cccc1Cl)c1ncn[nH]1 returned ALDH1A1 inh 11%.
CC1CCN(c2ccc(/C=N/n3nnnc3N)cc2[N+](=O)[O-])CC1 was read as HPGD block -1%, ALDH1A1 inh inconclusive and PNC assembly inh inconclusive.
For O=C1CCCC(O)=C1C(C#Cc1ccccc1)C1=C(O)CCCC1=O the results were HPGD block 4µM*, ALDH1A1 inh 6.3µM* and PNC assembly inh inconclusive.
`COc1ccc(CCNc2oc(Cc3cccc4ccccc34)nc2C#N)cc1OC` gave HPGD block -28%, ALDH1A1 inh 7.1µM* and PNC assembly inh 17.
For Cc1ccc(N2CN=c3s/c(=C\c4ccccn4)c(=O)n3C2)cc1 the results were HPGD block -17%, ALDH1A1 inh 5% and PNC assembly inh -22.
For Cc1cc(C)c2[nH]c(=O)c(CN(Cc3nnnn3C3CCCC3)C3CCCCC3)cc2c1 the results were HPGD block -8%, ALDH1A1 inh 18µM* and PNC assembly inh 6.
`COc1ccc2c(c1)c1nc3ccccc3nc1n2Cc1ccc(OC)c(OC)c1` gave HPGD block -10%, ALDH1A1 inh 5% and PNC assembly inh inconclusive.
`COc1cccc(NC(=O)CCN2CCC(C(N)=O)CC2)c1` gave HPGD block -5%, ALDH1A1 inh 5% and PNC assembly inh 22.
`COc1ccc(-n2c(Cn3c(=O)sc4ccccc43)nnc2SCC(=O)N2CCCC2)cc1` gave HPGD block -6%, ALDH1A1 inh 3% and PNC assembly inh 10.
For O=C(O)CCCC(=O)NS(=O)(=O)c1ccc(Cl)cc1 the results were HPGD block -7%, ALDH1A1 inh 0% and PNC assembly inh 14.
For N#C/C(=C\c1ccc(O)c(O)c1)S(=O)(=O)c1ccccc1 the results were HPGD block inconclusive, ALDH1A1 inh inconclusive and PNC assembly inh -30.
Screening O=C(N/N=C/c1ccc(-c2ccccc2[N+](=O)[O-])o1)[C@H]1C[C@@H]1c1ccccc1 returned HPGD block -13%, ALDH1A1 inh -5% and PNC assembly inh -6.
`Cc1nc2c(=O)[nH]c(=S)n(C)c2nc1C` gave HPGD block 10µM*, ALDH1A1 inh 7.1µM* and PNC assembly inh -114*.
Screening CC/C(C)=N/NC(=S)NCc1ccco1 returned HPGD block 4%, ALDH1A1 inh -13% and PNC assembly inh inconclusive.
`Cc1nc2sc3c(c2c(=O)o1)CC(C)(C)OC3` gave HPGD block -8%, ALDH1A1 inh inconclusive and PNC assembly inh inconclusive.
`CCC(C)NC(=O)C1CCC(=O)N(c2cc(OC)c(OC)c(OC)c2)C1c1ccc(OC)cc1` (centres undefined) gave HPGD block -11%, ALDH1A1 inh -4% and PNC assembly inh -100*.
Cc1ccccc1C(=O)N1CCCN(C(=O)c2ccccc2C)CC1 was read as HPGD block -3%, ALDH1A1 inh 7% and PNC assembly inh -11.
For Cc1cc([N+](=O)[O-])nn1CC(=O)NNC(=S)Nc1ccc(F)cc1 the results were HPGD block -7%, ALDH1A1 inh 1% and PNC assembly inh -14.
For O=C(CCn1c(=S)[nH]c2ccccc2c1=O)NCCc1ccc(Cl)cc1 the results were ALDH1A1 inh 6%.
Screening Cc1nc2sccn2c1-c1csc(NCc2ccccc2)n1 returned HPGD block -21%, ALDH1A1 inh 11µM* and PNC assembly inh -3.
For COc1ccc(C(=O)CC(c2ccccc2)C2CCCCC2=O)cc1 (centres undefined) the results were HPGD block -15%, ALDH1A1 inh 0.5µM* and PNC assembly inh 2.
O=C(c1cc(C2CC2)nc2ccc(Br)cc12)N1N=C(C(F)F)CC1(O)C(F)F (centres undefined) was read as HPGD block -21%, ALDH1A1 inh -6% and PNC assembly inh 27.
Screening COc1cc(C(=O)NCCOc2cc(C)cc(C)c2)c(Br)c(OC)c1OC returned HPGD block -7%, ALDH1A1 inh -1% and PNC assembly inh 90.
For O=C1Nc2ccccc2C1(O)C/C(=N/O)c1ccccc1 (centres undefined) the results were ALDH1A1 inh 14%.
Screening CSc1nnc2c3ccccc3n(CCc3ccccc3)c2n1 returned HPGD block -28%, ALDH1A1 inh 8.9µM* and PNC assembly inh -118*.
`Clc1cc2c(c(CSc3nc4ccccc4n4cccc34)c1)OCOC2` gave ALDH1A1 inh 0%.
CN(C)CCCN1C(=O)c2cccc3c(Br)ccc(c23)C1=O was read as ALDH1A1 inh 22µM*.
Screening CCc1nnc(NC(=O)Cn2nc(-c3ccccc3OC)ccc2=O)s1 returned HPGD block -15%, ALDH1A1 inh 0% and PNC assembly inh 30.
Screening c1ccc(-n2ncc3c(N4CCN(c5ccccn5)CC4)nc(N4CCCCCC4)nc32)cc1 returned HPGD block inconclusive, ALDH1A1 inh 1% and PNC assembly inh 36.
Cc1cc(C(=O)CCl)c(C)n1-c1cccc([N+](=O)[O-])c1 was read as ALDH1A1 inh 0.32µM*.
`COc1ccccc1OCCNC(=O)c1cc(SC)ccc1Cl` gave HPGD block -2%, ALDH1A1 inh -4% and PNC assembly inh -113*.
`COc1cc([C@@H]2c3cc4c(cc3C(OC3OC5COC(C)OC5C(O)C3O)C3COC(=O)[C@@H]32)OCO4)cc(OC)c1O` (some centres undefined) gave HPGD block -5% and ALDH1A1 inh 4%.
N#Cc1cc2c(nc1SC1CC(=O)N(c3ccccc3)C1=O)CCC2 (centres undefined) was read as HPGD block 0%, ALDH1A1 inh -14% and PNC assembly inh inconclusive.
Screening CCOC(=O)COc1ccc(C(=O)NC2CCCCC2)cc1 returned HPGD block -21%, ALDH1A1 inh -5% and PNC assembly inh inconclusive.
`COCCN1CC(O)=C(c2nc3ccccc3c(=O)[nH]2)C1=N` gave HPGD block inconclusive, ALDH1A1 inh inconclusive and PNC assembly inh -100*.
`CCC(C)NC(=O)CCSCCC(=O)NC(C)CC` (centres undefined) gave HPGD block -15%, ALDH1A1 inh 1% and PNC assembly inh -104*.
For O=S(=O)(NCCc1cn2ccccc2n1)c1ccc2c(c1)CCCC2 the results were HPGD block -6%, ALDH1A1 inh inconclusive and PNC assembly inh -2.
COc1cc(OC)cc(C(=O)Nc2nnc(NC(=S)Nc3ccccc3)s2)c1 was read as HPGD block -20%, ALDH1A1 inh 22µM* and PNC assembly inh -100*.
For CC1(C)CSC(=S)N1S(=O)(=O)c1ccccc1 the results were HPGD block -27%, ALDH1A1 inh inconclusive and PNC assembly inh inconclusive.
For O=[N+]([O-])c1ccccc1/C=N/N1CCN(c2ccccn2)CC1 the results were HPGD block -5%, ALDH1A1 inh -3% and PNC assembly inh -7.
CC1CC(=O)Nc2ccccc2N1C(=O)CN1CCN(c2ccccc2)CC1 (centres undefined) was read as ALDH1A1 inh 3%.
